Test results as given in PubChem BioAssay (Tox21).
Results filed as inconclusive are left out. A call without a number means that no potency is given here. Calls of active or inactive are those of the source. Calls come from the whole dose curve.

Experiment: p53 small molecule agonists, cell-based qHTS assay with human liver microsomes (AID 1963577);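 note: p53 response element beta-lactamase reporter cells with liver microsomes plus NADPH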
How it was run: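 HLM-supplemented p53RE-bla reporter assay: 16 h compound exposure at 37 C, microsomes and NADPH each 0.5 mg/mL final, read by fluorescence intensity.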

O=C(Nc1ccc(Cl)c(Cl)c1)c1cc(Cl)cc(Cl)c1O
Potency: inactive

CCCCNCCCC
Potency: inactive

CC[C@]1(O)C[C@H]2CN(CCc3c([nH]c4ccccc34)[C@@](C(=O)OC)(c3cc4c(cc3OC)N(C=O)[C@H]3[C@@](O)(C(=O)OC)[C@H](OC(C)=O)[C@]5(CC)C=CCN6CC[C@]43[C@@H]65)C2)C1
Potency: inactive

CC(C)c1ccc2c(c1)CC[C@H]1[C@](C)(CN)CCC[C@]21C
Potency: inactive

CC=O
Potency: inactive

CCCC/C=C/C=C\C=O
Potency: inactive

CCCCCCCCOC(=O)c1cc(O)c(O)c(O)c1
Potency: inactive

CC(C)(C)c1cc(O)c(C(C)(C)C)cc1O
Potency: inactive
